# Reference: paper PMC7862700, “An all-to-all approach to the identification of sequence-specific readers for epigenetic DNA modifications on cytosine”
# Experiments:
# Assay in all cases: DAPPL (digital affinity profiling via proximity ligation, sequencing); 10 mM Tris-HCl pH 7.5, 50 mM NaCl, 1 mM DTT, 4% glycerol, room temperature, 30 min; GST-TFs on glutathione beads, 16-mer random dsDNA library, 0.1% formaldehyde crosslink after washing; high values mean tight binding
# FLI1 = target: T1, FLI1 (Homo sapiens, UniProt Q01543 1-452); conditions: protein: recombinant; tags: N-terminal GST; dsDNA, one strand shown
# T1 sequence: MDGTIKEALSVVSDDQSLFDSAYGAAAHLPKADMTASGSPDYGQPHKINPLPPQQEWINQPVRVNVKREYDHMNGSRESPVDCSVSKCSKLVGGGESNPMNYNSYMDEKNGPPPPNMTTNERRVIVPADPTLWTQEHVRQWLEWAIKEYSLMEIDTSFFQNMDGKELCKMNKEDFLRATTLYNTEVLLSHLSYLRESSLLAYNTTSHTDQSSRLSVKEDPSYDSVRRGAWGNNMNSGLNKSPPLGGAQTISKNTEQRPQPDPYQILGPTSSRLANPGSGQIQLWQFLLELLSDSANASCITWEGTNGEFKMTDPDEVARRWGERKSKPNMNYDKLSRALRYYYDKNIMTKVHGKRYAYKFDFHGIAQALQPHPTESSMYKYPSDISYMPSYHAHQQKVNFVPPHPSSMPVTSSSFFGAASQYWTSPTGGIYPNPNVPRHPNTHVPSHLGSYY
# Procedure, shortened: (§1)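 GST fusions of human transcription factors were expressed in yeast and captured with glutathione beads. Once given DNA barcodes and pooled alongside a tag-only sample, they were incubated for 30 min at room temperature with 200 nmole of a random double-stranded 16-mer DNA library in Tris/NaCl/DTT/glycerol buffer, then washed, crosslinked (0.1% formaldehyde), proximity-ligated, PCR-amplified and sequenced on an Illumina NextSeq500. The binding signal of each hexamer is its read frequency for a factor divided by its frequency for the tag-only sample.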
# ELK1 = target: T2, ELK1 (Homo sapiens, UniProt P19419 1-428); conditions: protein: recombinant; tags: N-terminal GST; dsDNA, one strand shown
# T2 sequence: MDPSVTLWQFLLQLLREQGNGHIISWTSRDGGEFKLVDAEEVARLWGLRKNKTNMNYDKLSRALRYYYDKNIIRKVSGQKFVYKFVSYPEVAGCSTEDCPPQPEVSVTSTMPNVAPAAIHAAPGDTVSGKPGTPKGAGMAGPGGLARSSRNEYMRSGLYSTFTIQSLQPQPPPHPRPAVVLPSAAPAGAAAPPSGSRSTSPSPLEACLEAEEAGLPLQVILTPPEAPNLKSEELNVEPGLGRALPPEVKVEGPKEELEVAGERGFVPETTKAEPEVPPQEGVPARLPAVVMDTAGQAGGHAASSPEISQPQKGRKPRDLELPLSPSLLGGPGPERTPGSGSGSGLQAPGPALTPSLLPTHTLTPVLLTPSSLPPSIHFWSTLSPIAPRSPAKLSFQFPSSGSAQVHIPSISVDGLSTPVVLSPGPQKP
# Procedure, shortened: as §1
# GABPA = target: T3, GABPA (Homo sapiens, UniProt Q06546 1-454); conditions: protein: recombinant; tags: N-terminal GST; dsDNA, one strand shown
# T3 sequence: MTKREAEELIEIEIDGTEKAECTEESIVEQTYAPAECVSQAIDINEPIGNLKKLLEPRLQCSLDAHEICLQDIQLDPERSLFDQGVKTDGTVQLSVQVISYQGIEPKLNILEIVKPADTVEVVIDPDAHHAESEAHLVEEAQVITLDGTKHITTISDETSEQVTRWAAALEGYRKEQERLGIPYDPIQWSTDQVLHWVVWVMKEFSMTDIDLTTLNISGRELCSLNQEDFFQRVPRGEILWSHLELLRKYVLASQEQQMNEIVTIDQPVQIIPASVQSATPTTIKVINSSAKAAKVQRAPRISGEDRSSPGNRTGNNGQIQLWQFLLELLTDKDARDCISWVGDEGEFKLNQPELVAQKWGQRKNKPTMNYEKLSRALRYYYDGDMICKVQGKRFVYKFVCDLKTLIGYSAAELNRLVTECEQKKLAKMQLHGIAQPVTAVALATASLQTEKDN
# Procedure, shortened: as §1
# ERG = target: T4, ERG (Homo sapiens, UniProt P11308 1-479); conditions: protein: recombinant; tags: N-terminal GST; dsDNA, one strand shown
# T4 sequence: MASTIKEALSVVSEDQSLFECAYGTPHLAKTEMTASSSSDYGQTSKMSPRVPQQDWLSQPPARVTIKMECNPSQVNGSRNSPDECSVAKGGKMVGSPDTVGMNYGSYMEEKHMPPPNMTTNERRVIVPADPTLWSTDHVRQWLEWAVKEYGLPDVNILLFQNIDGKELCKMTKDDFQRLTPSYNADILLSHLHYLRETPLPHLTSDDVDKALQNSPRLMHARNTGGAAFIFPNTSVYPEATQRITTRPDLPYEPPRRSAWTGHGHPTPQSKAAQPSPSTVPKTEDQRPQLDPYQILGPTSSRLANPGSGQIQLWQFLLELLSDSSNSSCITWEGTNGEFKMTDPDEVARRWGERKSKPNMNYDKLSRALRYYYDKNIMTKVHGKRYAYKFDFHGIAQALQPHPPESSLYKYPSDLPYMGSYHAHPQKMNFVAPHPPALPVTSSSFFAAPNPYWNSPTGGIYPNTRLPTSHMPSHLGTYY
# Procedure, shortened: as §1
# ELF1 = ELF1 (Homo sapiens, UniProt P32519 1-619); conditions: protein: recombinant; tags: N-terminal GST; dsDNA, one strand shown
# Procedure, shortened: as §1
# EHF = target: T5, EHF (Homo sapiens, UniProt Q9NZC4 1-300); conditions: protein: recombinant; tags: N-terminal GST; dsDNA, one strand shown
# T5 sequence: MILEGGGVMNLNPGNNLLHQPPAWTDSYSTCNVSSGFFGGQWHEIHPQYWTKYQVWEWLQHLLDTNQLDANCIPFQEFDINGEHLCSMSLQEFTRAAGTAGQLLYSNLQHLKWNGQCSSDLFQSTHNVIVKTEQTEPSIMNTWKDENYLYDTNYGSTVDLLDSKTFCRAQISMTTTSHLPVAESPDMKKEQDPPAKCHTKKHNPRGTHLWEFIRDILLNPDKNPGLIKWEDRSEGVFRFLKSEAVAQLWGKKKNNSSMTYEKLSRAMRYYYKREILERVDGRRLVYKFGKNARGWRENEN
# Procedure, shortened: as §1
# SPI1 = SPI1 (Homo sapiens, UniProt P17947 1-270); conditions: protein: recombinant; tags: N-terminal GST; dsDNA, one strand shown
# Procedure, shortened: as §1
# SPIB = SPIB (Homo sapiens, UniProt Q01892 1-262); conditions: protein: recombinant; tags: N-terminal GST; dsDNA, one strand shown
# Procedure, shortened: as §1
# ELK3 = target: T6, ELK3 (Homo sapiens, UniProt P41970 1-407); conditions: protein: recombinant; tags: N-terminal GST; dsDNA, one strand shown
# T6 sequence: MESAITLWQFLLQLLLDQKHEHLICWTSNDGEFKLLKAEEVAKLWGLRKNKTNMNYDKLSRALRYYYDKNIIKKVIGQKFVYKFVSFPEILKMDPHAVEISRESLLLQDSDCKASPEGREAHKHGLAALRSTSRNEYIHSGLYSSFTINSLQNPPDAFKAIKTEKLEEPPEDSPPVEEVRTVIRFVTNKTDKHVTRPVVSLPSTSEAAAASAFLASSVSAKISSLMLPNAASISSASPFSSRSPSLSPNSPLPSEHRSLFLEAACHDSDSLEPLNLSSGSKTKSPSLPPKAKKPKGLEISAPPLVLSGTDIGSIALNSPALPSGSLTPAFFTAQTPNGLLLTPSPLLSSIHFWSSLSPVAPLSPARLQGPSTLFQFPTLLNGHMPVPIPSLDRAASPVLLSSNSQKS
# Procedure, shortened: as §1
# FEV = target: T7, FEV (Homo sapiens, UniProt Q99581 1-238); conditions: protein: recombinant; tags: N-terminal GST; dsDNA, one strand shown
# T7 sequence: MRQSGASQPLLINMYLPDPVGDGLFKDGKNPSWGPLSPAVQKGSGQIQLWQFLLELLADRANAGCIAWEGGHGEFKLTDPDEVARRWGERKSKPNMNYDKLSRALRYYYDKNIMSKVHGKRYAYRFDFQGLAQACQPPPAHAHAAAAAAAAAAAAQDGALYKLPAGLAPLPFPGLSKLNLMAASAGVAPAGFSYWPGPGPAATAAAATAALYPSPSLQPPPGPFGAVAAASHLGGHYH
# Procedure, shortened: as §1
# ETV5 = ETV5 (Homo sapiens, UniProt P41161 1-510); conditions: protein: recombinant; tags: N-terminal GST; dsDNA, one strand shown
# Procedure, shortened: as §1
# HSF1 = HSF1 (Homo sapiens, UniProt Q00613 1-529); conditions: protein: recombinant; tags: N-terminal GST; chain copies: 3; dsDNA, one strand shown
# Procedure, shortened: as §1
# SPIC = target: T8, SPIC (Homo sapiens, UniProt Q8N5J4 1-248); conditions: protein: recombinant; tags: N-terminal GST; dsDNA, one strand shown
# T8 sequence: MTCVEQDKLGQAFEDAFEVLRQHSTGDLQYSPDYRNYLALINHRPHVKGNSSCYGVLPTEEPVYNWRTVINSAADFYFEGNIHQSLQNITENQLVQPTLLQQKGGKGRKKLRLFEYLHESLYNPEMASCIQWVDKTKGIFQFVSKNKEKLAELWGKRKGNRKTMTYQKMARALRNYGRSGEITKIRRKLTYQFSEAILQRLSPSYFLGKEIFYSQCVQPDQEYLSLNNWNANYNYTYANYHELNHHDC
# Procedure, shortened: as §1
# ELF4 = ELF4 (Homo sapiens, UniProt Q99607 1-663); conditions: protein: recombinant; tags: N-terminal GST; dsDNA, one strand shown
# Procedure, shortened: as §1
# ELK4 = target: T9, ELK4 (Homo sapiens, UniProt P28324-2 1-405); conditions: protein: recombinant; tags: N-terminal GST; dsDNA, one strand shown
# T9 sequence: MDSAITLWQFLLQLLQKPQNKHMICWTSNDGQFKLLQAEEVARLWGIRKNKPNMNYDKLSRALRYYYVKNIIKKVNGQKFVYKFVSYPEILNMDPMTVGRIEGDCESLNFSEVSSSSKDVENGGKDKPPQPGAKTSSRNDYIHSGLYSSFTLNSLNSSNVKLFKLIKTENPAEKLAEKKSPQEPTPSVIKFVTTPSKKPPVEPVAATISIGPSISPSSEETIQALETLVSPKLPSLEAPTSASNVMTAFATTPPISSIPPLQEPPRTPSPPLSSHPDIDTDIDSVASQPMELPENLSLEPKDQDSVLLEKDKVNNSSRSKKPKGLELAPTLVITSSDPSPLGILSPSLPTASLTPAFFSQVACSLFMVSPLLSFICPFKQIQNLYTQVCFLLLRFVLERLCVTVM
# Procedure, shortened: as §1
# ETV2 = target: T10, ETV2 (Homo sapiens, UniProt O00321 1-342); conditions: protein: recombinant; tags: N-terminal GST; dsDNA, one strand shown
# T10 sequence: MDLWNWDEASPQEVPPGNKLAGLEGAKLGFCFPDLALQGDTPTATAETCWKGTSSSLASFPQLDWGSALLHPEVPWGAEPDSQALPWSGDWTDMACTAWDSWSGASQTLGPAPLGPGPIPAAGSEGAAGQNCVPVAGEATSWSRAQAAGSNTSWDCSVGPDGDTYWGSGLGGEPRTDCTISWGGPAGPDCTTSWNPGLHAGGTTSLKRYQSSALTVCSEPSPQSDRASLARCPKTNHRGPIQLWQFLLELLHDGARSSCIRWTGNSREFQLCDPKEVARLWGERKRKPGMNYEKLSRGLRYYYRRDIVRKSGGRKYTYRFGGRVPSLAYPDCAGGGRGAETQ
# Procedure, shortened: as §1
# ELF3 = target: T11, ELF3 (Homo sapiens, UniProt P78545 1-371); conditions: protein: recombinant; tags: N-terminal GST; dsDNA, one strand shown
# T11 sequence: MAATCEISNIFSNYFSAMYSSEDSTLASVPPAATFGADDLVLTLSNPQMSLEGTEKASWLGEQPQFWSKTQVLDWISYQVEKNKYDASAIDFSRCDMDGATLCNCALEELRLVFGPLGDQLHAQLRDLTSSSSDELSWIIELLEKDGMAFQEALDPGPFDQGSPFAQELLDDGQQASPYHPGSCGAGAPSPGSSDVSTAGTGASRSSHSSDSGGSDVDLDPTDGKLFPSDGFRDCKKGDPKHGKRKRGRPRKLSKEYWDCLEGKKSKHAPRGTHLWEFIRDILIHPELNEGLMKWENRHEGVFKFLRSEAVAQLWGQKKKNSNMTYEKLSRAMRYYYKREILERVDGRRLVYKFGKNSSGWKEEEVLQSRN
# Procedure, shortened: as §1
# CRX = CRX (Homo sapiens, UniProt O43186 1-299); conditions: protein: recombinant; tags: N-terminal GST; dsDNA, one strand shown
# Procedure, shortened: as §1
# ETV1 = ETV1 (Homo sapiens, UniProt P50549 1-477); conditions: protein: recombinant; tags: N-terminal GST; dsDNA, one strand shown
# Procedure, shortened: as §1
# Sequence of CRX (O43186 whole entry): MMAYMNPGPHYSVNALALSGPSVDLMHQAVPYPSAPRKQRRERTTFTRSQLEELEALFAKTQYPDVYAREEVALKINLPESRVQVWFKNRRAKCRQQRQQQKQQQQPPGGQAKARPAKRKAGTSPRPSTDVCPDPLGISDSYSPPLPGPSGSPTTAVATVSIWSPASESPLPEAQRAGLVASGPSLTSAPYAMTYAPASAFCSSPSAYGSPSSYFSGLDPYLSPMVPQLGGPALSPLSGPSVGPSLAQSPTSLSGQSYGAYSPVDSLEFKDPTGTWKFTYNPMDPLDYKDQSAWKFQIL
# Sequence of HSF1 (Q00613 whole entry): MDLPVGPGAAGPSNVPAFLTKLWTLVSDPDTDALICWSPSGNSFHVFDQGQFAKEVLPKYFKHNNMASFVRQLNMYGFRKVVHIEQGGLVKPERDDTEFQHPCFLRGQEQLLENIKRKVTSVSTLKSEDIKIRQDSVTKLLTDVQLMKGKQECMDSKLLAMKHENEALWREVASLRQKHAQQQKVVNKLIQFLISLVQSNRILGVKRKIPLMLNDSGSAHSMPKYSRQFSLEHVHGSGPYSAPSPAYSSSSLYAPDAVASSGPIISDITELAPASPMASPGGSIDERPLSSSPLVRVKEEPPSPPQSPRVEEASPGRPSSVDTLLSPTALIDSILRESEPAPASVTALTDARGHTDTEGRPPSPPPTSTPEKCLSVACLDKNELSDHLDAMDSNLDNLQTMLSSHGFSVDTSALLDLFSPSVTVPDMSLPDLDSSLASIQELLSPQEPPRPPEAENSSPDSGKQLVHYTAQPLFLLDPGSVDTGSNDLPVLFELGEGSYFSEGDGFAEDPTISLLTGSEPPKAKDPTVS
# Sequence of ELF4 (Q99607 whole entry): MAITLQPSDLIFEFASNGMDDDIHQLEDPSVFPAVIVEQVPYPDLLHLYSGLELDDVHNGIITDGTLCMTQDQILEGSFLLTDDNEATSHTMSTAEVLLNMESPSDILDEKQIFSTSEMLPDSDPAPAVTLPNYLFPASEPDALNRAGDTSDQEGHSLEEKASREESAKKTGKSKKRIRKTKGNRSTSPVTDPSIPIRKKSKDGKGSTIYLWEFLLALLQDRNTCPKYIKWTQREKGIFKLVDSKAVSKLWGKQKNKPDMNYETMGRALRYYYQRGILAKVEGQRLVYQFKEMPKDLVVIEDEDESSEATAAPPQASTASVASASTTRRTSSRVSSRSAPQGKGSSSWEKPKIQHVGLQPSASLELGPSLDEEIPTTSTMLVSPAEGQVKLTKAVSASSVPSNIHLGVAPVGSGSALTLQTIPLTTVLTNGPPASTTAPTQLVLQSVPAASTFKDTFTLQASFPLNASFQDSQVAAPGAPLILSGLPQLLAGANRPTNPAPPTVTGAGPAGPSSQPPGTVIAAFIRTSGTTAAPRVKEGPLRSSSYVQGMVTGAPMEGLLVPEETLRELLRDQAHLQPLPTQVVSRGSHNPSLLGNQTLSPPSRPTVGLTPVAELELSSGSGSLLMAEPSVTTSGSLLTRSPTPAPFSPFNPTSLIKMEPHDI
# Sequence of ETV5 (P41161 whole entry): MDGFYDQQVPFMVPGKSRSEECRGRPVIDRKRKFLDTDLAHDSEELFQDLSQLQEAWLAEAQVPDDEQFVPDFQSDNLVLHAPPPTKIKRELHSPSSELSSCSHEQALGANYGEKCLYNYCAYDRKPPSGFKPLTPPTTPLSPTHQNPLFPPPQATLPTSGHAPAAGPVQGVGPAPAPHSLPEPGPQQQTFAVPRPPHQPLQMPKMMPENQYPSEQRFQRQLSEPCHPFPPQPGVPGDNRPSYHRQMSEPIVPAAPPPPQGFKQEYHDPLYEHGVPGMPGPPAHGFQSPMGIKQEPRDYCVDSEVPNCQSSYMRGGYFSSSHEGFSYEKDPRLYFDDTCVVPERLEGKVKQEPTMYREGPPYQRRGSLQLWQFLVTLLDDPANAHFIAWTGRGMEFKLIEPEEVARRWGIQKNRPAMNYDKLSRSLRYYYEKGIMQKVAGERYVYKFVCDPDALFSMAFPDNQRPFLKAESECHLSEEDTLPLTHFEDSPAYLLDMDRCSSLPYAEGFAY
# Sequence of ELF1 (P32519 whole entry): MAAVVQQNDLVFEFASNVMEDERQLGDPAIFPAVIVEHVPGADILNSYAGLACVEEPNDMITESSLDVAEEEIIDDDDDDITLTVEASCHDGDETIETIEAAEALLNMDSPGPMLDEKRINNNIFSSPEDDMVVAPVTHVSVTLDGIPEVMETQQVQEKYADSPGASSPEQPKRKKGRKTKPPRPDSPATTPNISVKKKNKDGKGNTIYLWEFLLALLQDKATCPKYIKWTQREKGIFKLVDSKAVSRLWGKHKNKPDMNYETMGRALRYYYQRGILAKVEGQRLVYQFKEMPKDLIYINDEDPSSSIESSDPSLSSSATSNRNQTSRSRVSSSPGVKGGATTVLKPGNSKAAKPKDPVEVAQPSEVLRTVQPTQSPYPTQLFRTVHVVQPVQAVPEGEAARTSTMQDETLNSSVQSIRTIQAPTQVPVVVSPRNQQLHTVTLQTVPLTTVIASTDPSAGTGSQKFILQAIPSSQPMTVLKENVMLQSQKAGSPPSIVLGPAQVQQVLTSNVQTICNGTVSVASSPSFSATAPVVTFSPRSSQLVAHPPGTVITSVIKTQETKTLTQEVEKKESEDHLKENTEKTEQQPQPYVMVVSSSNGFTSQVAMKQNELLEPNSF
# Sequence of ETV1 (P50549 whole entry): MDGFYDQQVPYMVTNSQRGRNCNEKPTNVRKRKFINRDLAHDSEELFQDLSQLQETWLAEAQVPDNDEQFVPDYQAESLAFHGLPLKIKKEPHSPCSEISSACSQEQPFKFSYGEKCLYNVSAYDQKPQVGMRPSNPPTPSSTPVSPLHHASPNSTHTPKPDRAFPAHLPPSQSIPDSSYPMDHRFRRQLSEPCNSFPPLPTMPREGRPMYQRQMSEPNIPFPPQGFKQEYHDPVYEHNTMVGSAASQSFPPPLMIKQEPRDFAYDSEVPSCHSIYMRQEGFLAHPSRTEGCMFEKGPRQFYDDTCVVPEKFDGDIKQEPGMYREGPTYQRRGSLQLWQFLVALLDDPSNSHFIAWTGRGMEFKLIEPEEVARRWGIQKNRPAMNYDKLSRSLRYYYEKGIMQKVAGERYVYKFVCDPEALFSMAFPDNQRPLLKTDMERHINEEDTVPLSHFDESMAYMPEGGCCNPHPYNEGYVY
# Sequence of SPIB (Q01892 whole entry): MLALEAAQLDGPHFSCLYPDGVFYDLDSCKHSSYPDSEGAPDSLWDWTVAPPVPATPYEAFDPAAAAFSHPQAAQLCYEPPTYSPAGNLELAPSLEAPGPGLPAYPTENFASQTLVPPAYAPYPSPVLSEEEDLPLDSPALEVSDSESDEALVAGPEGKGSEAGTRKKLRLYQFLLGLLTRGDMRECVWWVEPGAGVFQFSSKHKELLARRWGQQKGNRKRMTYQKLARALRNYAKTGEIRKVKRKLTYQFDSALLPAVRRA
sequence,measurement,setting,value
TTCTTG,binding signal,FLI1,"1.42 fold enrichment (6-mer frequency, TF over GST control)"
same,binding signal,ELK1,"1.46 fold enrichment (6-mer frequency, TF over GST control)"
same,binding signal,GABPA,"1.5 fold enrichment (6-mer frequency, TF over GST control)"
same,binding signal,ERG,"1.38 fold enrichment (6-mer frequency, TF over GST control)"
same,binding signal,ELF1,"1.46 fold enrichment (6-mer frequency, TF over GST control)"
same,binding signal,EHF,"1.56 fold enrichment (6-mer frequency, TF over GST control)"
same,binding signal,SPI1,"1.45 fold enrichment (6-mer frequency, TF over GST control)"
same,binding signal,SPIB,"1.39 fold enrichment (6-mer frequency, TF over GST control)"
same,binding signal,ELK3,"1.35 fold enrichment (6-mer frequency, TF over GST control)"
same,binding signal,FEV,"1.29 fold enrichment (6-mer frequency, TF over GST control)"
same,binding signal,ETV5,"1.41 fold enrichment (6-mer frequency, TF over GST control)"
same,binding signal,HSF1,"1.98 fold enrichment (6-mer frequency, TF over GST control)"
same,binding signal,SPIC,"1.31 fold enrichment (6-mer frequency, TF over GST control)"
same,binding signal,ELF4,"1.43 fold enrichment (6-mer frequency, TF over GST control)"
same,binding signal,ELK4,"1.34 fold enrichment (6-mer frequency, TF over GST control)"
same,binding signal,ETV2,"1.18 fold enrichment (6-mer frequency, TF over GST control)"
same,binding signal,ELF3,"1.46 fold enrichment (6-mer frequency, TF over GST control)"
same,binding signal,CRX,"1.55 fold enrichment (6-mer frequency, TF over GST control)"
same,binding signal,ETV1,"1.47 fold enrichment (6-mer frequency, TF over GST control)"
